# Laboratory results reported in PubChem BioAssay (NCATS).
# Inconclusive results are not listed. Activity calls are given as the source filed them. Calls come from the whole dose curve; as a rule, active = well fitted curve in the direction sought with a large enough effect; inconclusive = small, poorly fitted or top-dose-only effect, or another doubt; inactive = no such curve, though single readings can be large; an effect the other way counts as inactive or inconclusive.
# Biological target: Aldehyde dehydrogenase, mitochondrial (Homo sapiens) (UniProt P05091)
# Assay: qHTS for Inhibitors of the Aldehyde Dehydrogenase Family (ALDH2) Primary screen (AID 2061308);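 note: plate controls were vehicle for no effect and reference inhibitor for full effect; nearly all actives have a fitted effect of over 55% in size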
# Conditions: ALDH2 enzyme inhibition qHTS, 1536-well; series mostly up to 56 µM; activity change, negative = inhibition: at the top concentration
row,Compound,"activity change, negative = inhibition"
1,Cc1cccc(CNc2nc(-c3ccccc3C(F)(F)F)nc3ccccc23)c1,-16.8% (inactive)
2,O=C1CCCC2=C1C(c1[nH]ncc1Cl)N=C(Nc1nc3cccc(Cl)c3o1)N2 (stereo not given),-11.5% (inactive)
3,c1nc(N2CCNCC2)c2cc(-c3ccc4c(c3)OCO4)ccc2n1,1.11% (inactive)
4,Cc1ccnc(NC(=S)N2CCN(c3cccc(N(C)C)c3)CC2)c1,-10.7% (inactive)
5,CCOc1ccccc1CNc1ncnc2ccc(-c3c(C)noc3C)cc12,-18.6% (inactive)
6,CCOC(=O)C1CCN(C(=O)C(C)(C)NC(=O)Nc2cccc(OC)c2)CC1,-23.4% (inactive)
7,CC(C)COc1ccc(-c2ccc(=O)n(CC(=O)NCCc3ccccc3)n2)cc1,-4.19% (inactive)
8,CC(=O)N1CCc2cc(S(=O)(=O)N3CCN(S(=O)(=O)c4c(F)cccc4F)CC3)ccc21,14.2% (inactive)
9,COc1ccc(C(=O)N(Cc2ccccc2)Cc2cccs2)c(O)c1,1.01% (inactive)
10,Cc1cnc(-c2ccccc2C(C)O)nc1NCc1ccc(-c2cccnc2)cc1 (stereo not given),81.3% (inactive)
11,Cc1cc(NS(=O)(=O)c2ccc(NC(=O)Cc3ccccc3)cc2)no1,5.51% (inactive)
12,COc1cc(OC)cc(N2CCN(C(=S)Nc3cc(C)cc(C)n3)CC2)c1,-7.81% (inactive)
13,Cc1ccc(S(=O)(=O)Nc2cnccc2C(=O)Nc2nc(-c3cccc(Cl)c3)cs2)cc1,-16% (inactive)
14,O=S(=O)(Nc1ccc(-c2ccccc2)cc1)c1ccc(NCc2ccc(Br)cc2O)cc1,-26.1% (inactive)
15,COc1c2cc(c(O)c1OC)CCCCC(O)CCc1ccc(O)c-2c1 (stereo not given),3.92% (inactive)
16,CCOC(=O)c1ccc(-c2ccc3ncnc(NCc4ncc[nH]4)c3c2)o1,-4.23% (inactive)
17,COc1cccc(CN2C(=O)c3ccccc3NC2c2ccc(OC)c(COc3c(C)cc(NC(C)=O)cc3C)c2)c1 (stereo not given),5.22% (inactive)
18,CC(C)(C)OC(=O)NCC(=O)NNC(=O)C(C(=O)OCc1ccccc1)c1ccccc1 (stereo not given),2.9% (inactive)
19,Cc1ccc(C2N=C(Nc3nc4ccccc4o3)NC3=C2C(=O)CCC3)s1 (stereo not given),-22.9% (inactive)
20,Cc1ccc(OCCn2c(CCNC(=O)C3CCCC3)nc3ccccc32)cc1,0.922% (inactive)

row,Compound,"activity change, negative = inhibition"
1,Cc1nc2ccccn2c1C(O)(c1ccccc1)c1ccccc1,6.93% (inactive)
2,COc1cccc(NC(=S)N2CCN(c3ccccc3C(F)(F)F)CC2)n1,-12.1% (inactive)
3,NC(=O)C1CCN(c2nc(-c3cccc(Cl)c3)cs2)CC1,1.78% (inactive)
4,COc1ccc2nc(-c3ccc(OC)c(OC)c3)sc2c1,14.8% (inactive)
5,Cc1cc2c(s1)c1cnn(Cc3ccc(Br)cc3F)c(=O)c1n2C,-6.38% (inactive)
6,Cc1noc(C)c1-c1ccc2ncnc(NCC3CCN(C)CC3)c2c1,3.1% (inactive)
7,Cc1ccc(S(=O)(=O)Nc2cnccc2C(=O)Nc2nc3ccccc3s2)cc1,-8.04% (inactive)
8,Fc1cc(-c2nc(Nc3ccc(F)c(F)c3)c3ccccc3n2)ccn1,8.35% (inactive)
9,O=C(Nc1nc(-c2ccccc2)cs1)c1ccccc1-n1cnnn1,6.77% (inactive)
10,CCOc1ccc(CCNC(=O)C2CCCCC2)cc1OCC,6.75% (inactive)
11,Brc1cnc2nc(SCc3ccncc3)[nH]c2c1,-9.68% (inactive)
12,Cc1ccc(OCCn2c(CCNC(=O)c3ccccn3)nc3ccccc32)cc1,-19.9% (inactive)
13,Cc1cc(N[S+](=O)([O-])c2ccc(NC(=O)Cc3ccc4c(c3)OCCO4)cc2)no1,5.2% (inactive)
14,CN(Cc1ccco1)c1ncnc2ccc(-c3cccc(Cl)c3)cc12,10.4% (inactive)
15,CC(=O)Nn1c(C)nc2sc3c(c2c1=O)CCNC3,3.63% (inactive)
16,Cc1cc(C)nc(NC(=S)N2CCN(c3ccc(C(F)(F)F)cc3C(F)(F)F)CC2)c1,-2.21% (inactive)
17,CN[C@@H]1[C@H](O[C@H]2[C@H](O[C@@H]3[C@@H](O)[C@H](O)[C@@H](N=C(N)N)[C@H](O)[C@H]3N=C(N)N)O[C@@H](C)[C@]2(O)CO)O[C@@H](CO)[C@H](O)[C@H]1O,-4.55% (inactive)
18,Cc1ccc(S(=O)(=O)Nc2cc(Cl)cc(C(=O)Nc3nc(-c4ccccc4)cs3)c2)cc1,9.16% (inactive)
19,O=C(Cc1ccc(Cl)c(Cl)c1)Nc1ccc([S+](=O)([O-])Nc2ccc3[nH]ccc3c2)cc1,-4.02% (inactive)
20,CC(C)N1CCc2c(sc(NC(=O)C3CCCC3)c2-c2nc3ccccc3s2)C1,-7% (inactive)

# Biological target: Retinaldehyde dehydrogenase 3 (Homo sapiens) (UniProt P47895)
# Assay: qHTS for Inhibitors of the Aldehyde Dehydrogenase Family (ALDH1A3) Primary screen (AID 2061315);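 note: plate controls were DMSO vehicle for no effect and reference inhibitor for full effect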
# Conditions: ALDH inhibition qHTS; series mostly up to 56 µM; activity change, negative = inhibition: at the top concentration
row,Compound,"activity change, negative = inhibition"
1,Cc1cccc(CNc2nc(-c3ccccc3C(F)(F)F)nc3ccccc23)c1,-6.07% (inactive)
2,O=C1CCCC2=C1C(c1[nH]ncc1Cl)N=C(Nc1nc3cccc(Cl)c3o1)N2 (stereo not given),8.4% (inactive)
3,c1nc(N2CCNCC2)c2cc(-c3ccc4c(c3)OCO4)ccc2n1,-16.1% (inactive)
4,Cc1ccnc(NC(=S)N2CCN(c3cccc(N(C)C)c3)CC2)c1,-0.427% (inactive)
5,CCOc1ccccc1CNc1ncnc2ccc(-c3c(C)noc3C)cc12,3.11% (inactive)
6,CCOC(=O)C1CCN(C(=O)C(C)(C)NC(=O)Nc2cccc(OC)c2)CC1,-4.11% (inactive)
7,CC(C)COc1ccc(-c2ccc(=O)n(CC(=O)NCCc3ccccc3)n2)cc1,3.7% (inactive)
8,CC(=O)N1CCc2cc(S(=O)(=O)N3CCN(S(=O)(=O)c4c(F)cccc4F)CC3)ccc21,1.31% (inactive)
9,COc1ccc(C(=O)N(Cc2ccccc2)Cc2cccs2)c(O)c1,-15.4% (inactive)
10,Cc1cnc(-c2ccccc2C(C)O)nc1NCc1ccc(-c2cccnc2)cc1 (stereo not given),-12.5% (inactive)
11,Cc1cc(NS(=O)(=O)c2ccc(NC(=O)Cc3ccccc3)cc2)no1,-6.39% (inactive)
12,COc1cc(OC)cc(N2CCN(C(=S)Nc3cc(C)cc(C)n3)CC2)c1,-15.3% (inactive)
13,Cc1ccc(S(=O)(=O)Nc2cnccc2C(=O)Nc2nc(-c3cccc(Cl)c3)cs2)cc1,12.4% (inactive)
14,O=S(=O)(Nc1ccc(-c2ccccc2)cc1)c1ccc(NCc2ccc(Br)cc2O)cc1,-6.21% (inactive)
15,COc1c2cc(c(O)c1OC)CCCCC(O)CCc1ccc(O)c-2c1 (stereo not given),-11.7% (inactive)
16,CCOC(=O)c1ccc(-c2ccc3ncnc(NCc4ncc[nH]4)c3c2)o1,6.5% (inactive)
17,COc1cccc(CN2C(=O)c3ccccc3NC2c2ccc(OC)c(COc3c(C)cc(NC(C)=O)cc3C)c2)c1 (stereo not given),2.49% (inactive)
18,CC(C)(C)OC(=O)NCC(=O)NNC(=O)C(C(=O)OCc1ccccc1)c1ccccc1 (stereo not given),12.9% (inactive)
19,Cc1ccc(C2N=C(Nc3nc4ccccc4o3)NC3=C2C(=O)CCC3)s1 (stereo not given),-1.99% (inactive)
20,Cc1ccc(OCCn2c(CCNC(=O)C3CCCC3)nc3ccccc32)cc1,-0.898% (inactive)

row,Compound,"activity change, negative = inhibition"
1,Cc1nc2ccccn2c1C(O)(c1ccccc1)c1ccccc1,7.66% (inactive)
2,COc1cccc(NC(=S)N2CCN(c3ccccc3C(F)(F)F)CC2)n1,32.8% (inactive)
3,NC(=O)C1CCN(c2nc(-c3cccc(Cl)c3)cs2)CC1,18.1% (inactive)
4,COc1ccc2nc(-c3ccc(OC)c(OC)c3)sc2c1,-15.6% (inactive)
5,Cc1cc2c(s1)c1cnn(Cc3ccc(Br)cc3F)c(=O)c1n2C,-0.368% (inactive)
6,Cc1noc(C)c1-c1ccc2ncnc(NCC3CCN(C)CC3)c2c1,-1.69% (inactive)
7,Cc1ccc(S(=O)(=O)Nc2cnccc2C(=O)Nc2nc3ccccc3s2)cc1,8.12% (inactive)
8,Fc1cc(-c2nc(Nc3ccc(F)c(F)c3)c3ccccc3n2)ccn1,0.867% (inactive)
9,O=C(Nc1nc(-c2ccccc2)cs1)c1ccccc1-n1cnnn1,1.99% (inactive)
10,CCOc1ccc(CCNC(=O)C2CCCCC2)cc1OCC,-1.76% (inactive)
11,Brc1cnc2nc(SCc3ccncc3)[nH]c2c1,5.29% (inactive)
12,Cc1ccc(OCCn2c(CCNC(=O)c3ccccn3)nc3ccccc32)cc1,10.8% (inactive)
13,Cc1cc(N[S+](=O)([O-])c2ccc(NC(=O)Cc3ccc4c(c3)OCCO4)cc2)no1,16.6% (inactive)
14,CN(Cc1ccco1)c1ncnc2ccc(-c3cccc(Cl)c3)cc12,13.8% (inactive)
15,CC(=O)Nn1c(C)nc2sc3c(c2c1=O)CCNC3,0.642% (inactive)
16,Cc1cc(C)nc(NC(=S)N2CCN(c3ccc(C(F)(F)F)cc3C(F)(F)F)CC2)c1,10% (inactive)
17,CN[C@@H]1[C@H](O[C@H]2[C@H](O[C@@H]3[C@@H](O)[C@H](O)[C@@H](N=C(N)N)[C@H](O)[C@H]3N=C(N)N)O[C@@H](C)[C@]2(O)CO)O[C@@H](CO)[C@H](O)[C@H]1O,-11.5% (inactive)
18,Cc1ccc(S(=O)(=O)Nc2cc(Cl)cc(C(=O)Nc3nc(-c4ccccc4)cs3)c2)cc1,6.49% (inactive)
19,O=C(Cc1ccc(Cl)c(Cl)c1)Nc1ccc([S+](=O)([O-])Nc2ccc3[nH]ccc3c2)cc1,-1.24% (inactive)
20,CC(C)N1CCc2c(sc(NC(=O)C3CCCC3)c2-c2nc3ccccc3s2)C1,-2.52% (inactive)
